{"source": "PubChem BioAssay AID2685", "about": "(National Center for Advancing Translational Sciences (NCATS), 2010)", "note": "The whole screen tested about 320,000 compounds, of which about 2,100 (0.66%) were called active. Not shown: some 53% with an inconclusive outcome. The sample holds actives, similar compounds and a random draw of the others, so the mix is not that of the screen. Calls follow the shape of the dose curve; as a rule, active = well fitted inhibition curve with a large enough effect in the signal ratio, with a control signal flat (not every such curve was filed as active); inconclusive = small, poorly fitted or top-dose-only effect, or effect the other way, or a change in a side signal; inactive = flat fitted curve, though single readings scatter; the % refers to the signal ratio. Potency is read from the fitted curve at half-maximal effect.", "data": [{"experiment": "qHTS Assay for Lipid Storage Modulators in Drosophila S3 Cells;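 as to cell number change: cells counted by Cell Tracker Red CMTPX staining in the red channel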", "settings": "BODIPY lipid droplet fluorescence, 18-24 h, cells fed with added oleic acid; cell number change: measured here: cell count max response; series mostly up to 46.1 µM", "method_in_brief": "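Laser-scanning cytometry quantifies lipid droplet accumulation (500–530 nm total intensity; droplet/cell object ratio) in oleic acid-fed (400 uM added) Drosophila S3 cells treated with a concentration series. 20 uM Triacsin C defined 100% inhibition.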", "units": {"cell number change": "%"}, "values": [{"smiles": "CCCS(=O)(=O)N1CCN(CCCc2ccccc2)CC1", "Potency": "inactive", "cell number change": 6.21}, {"smiles": "Cc1ccc(-n2c(C)cc(/C=N/NC(=O)c3ccncc3)c2C)cc1C", "Potency": "inactive"}, {"smiles": "CCN(CC)CCN(Cc1cc2cc3c(cc2[nH]c1=O)OCCO3)C(=O)NC1CCCCC1", "Potency": "16.4 µM (active)", "cell number change": 4.42}, {"smiles": "CC(=O)NCCc1ccc(S(=O)(=O)Nc2ccc(C)c(S(=O)(=O)N3CCOCC3)c2)cc1", "Potency": "inactive", "cell number change": -24.8}, {"smiles": "CCCNC(=O)c1oc2ccc3c(c2c1C)C(O)CC(C)(C)O3", "note": "(stereo not given)", "Potency": "inactive", "cell number change": 11.7}, {"smiles": "O=C(Nc1ccc(F)cc1)N1CCOCC1", "Potency": "20.6 µM (active)", "cell number change": -6.86}, {"smiles": "COCCCNC(=O)CC(NS(=O)(=O)c1ccc(Cl)cc1)c1ccco1", "note": "(stereo not given)", "Potency": "32.6 µM (active)"}, {"smiles": "COc1ccc(-c2cn[nH]c2-c2ccc(OCC(=O)NN)cc2O)cc1OC", "Potency": "inactive", "cell number change": 12.9}, {"smiles": "CN1CCC(N(C)C(=O)c2ccc(Cl)c(S(=O)(=O)N3CCCCC3)c2)CC1", "Potency": "14.6 µM (active)", "cell number change": -2.26}, {"smiles": "CC(=O)Oc1ccc(C(=O)Nc2ccc(S(=O)(=O)N3CCOCC3)cc2)cc1", "Potency": "inactive", "cell number change": -28}, {"smiles": "COc1cccc(OC)c1C(=O)NC(C)c1ccccc1", "note": "(stereo not given)", "Potency": "inactive", "cell number change": 0.137}, {"smiles": "O=c1ccc2c([nH]1)CCCCCCCCCC2", "Potency": "inactive", "cell number change": 10}, {"smiles": "Cn1c(N2CCN(C(=O)Nc3ccc(F)cc3)CC2)nc2ccccc21", "Potency": "inactive", "cell number change": 17.1}, {"smiles": "COCCN=c1scc(-c2ccc3c(c2)NC(=O)CO3)n1/N=C(\\C)c1ccc(O)cc1", "Potency": "inactive", "cell number change": 3.12}, {"smiles": "O=c1c2cc3c(nc2[nH]c(=S)n1-c1ccccc1)CCCC3", "Potency": "inactive", "cell number change": 8.9}, {"smiles": "COc1cccc(NC(=O)CSc2nnc(Cn3nnc4ccccc43)n2C)c1", "Potency": "inactive", "cell number change": 1.13}, {"smiles": "COc1ccc(C)cc1NC(=O)c1ccccc1NS(=O)(=O)c1cccc2cccnc12", "Potency": "inactive", "cell number change": -4.79}, {"smiles": "CCN(CC)S(=O)(=O)c1ccc(N2CCOCC2)c(NC(=O)CN2C(=O)NC(C)(c3ccccc3)C2=O)c1", "note": "(stereo not given)", "Potency": "inactive"}, {"smiles": "Cc1ccc2cc(C(c3nnnn3C3CCCC3)N(Cc3ccccc3)Cc3ccco3)c(=O)[nH]c2c1", "note": "(stereo not given)", "Potency": "inactive", "cell number change": -7.33}, {"smiles": "O=C(CSc1ccc(Cl)cc1)NCc1ccncc1", "Potency": "inactive", "cell number change": 8.1}, {"smiles": "CCOc1ccccc1CN1CCNC(=O)C1CC(=O)NCCCn1cccn1", "note": "(stereo not given)", "Potency": "inactive", "cell number change": -11.6}, {"smiles": "CCOC(=O)C1CCCCN1Cc1cccc(Oc2ccccc2)c1", "note": "(stereo not given)", "Potency": "inactive", "cell number change": -1.04}, {"smiles": "CCS(=O)(=O)c1ncc(Cl)c(C(=O)Nc2ccc(S(=O)(=O)N3CCCC(C)C3)cc2)n1", "note": "(stereo not given)", "Potency": "0.146 µM (active)", "cell number change": -27.2}, {"smiles": "CS(=O)(=O)N1CCC(C(=O)N2CCN(c3ccccc3F)CC2)CC1", "Potency": "inactive", "cell number change": 9.98}, {"smiles": "Cc1cc2nc(NC3=NCN(CCN4CCOCC4)CN3)nc(C)c2cc1C", "Potency": "inactive", "cell number change": -6.7}, {"smiles": "O=C(Nc1ccon1)c1ccccc1F", "Potency": "23.1 µM (active)", "cell number change": -7.37}, {"smiles": "CN(C)c1nc(NCc2ccccc2)nc(N/N=C/c2ccc(Cl)cc2Cl)n1", "Potency": "inactive", "cell number change": -26.7}, {"smiles": "Nc1nonc1-n1nnc(C(=O)N/N=C/c2ccoc2)c1-c1ccccc1", "Potency": "inactive", "cell number change": 11.3}, {"smiles": "O=[N+]([O-])c1ccc(S(=O)(=O)CC2CSc3nc4ccccc4n32)cc1", "note": "(stereo not given)", "Potency": "32.6 µM (active)", "cell number change": -0.884}, {"smiles": "CC(C)NC(=O)CN(C)S(=O)(=O)c1ccc(F)cc1", "Potency": "inactive", "cell number change": 0.117}, {"smiles": "O=C(N1CCCC1)C12CC3CCC(CC(C3)C1)C2", "Potency": "inactive", "cell number change": 3.73}, {"smiles": "CCOc1cc(-c2cc(-c3ccc(C)o3)nc(N)c2C#N)ccc1O", "Potency": "inactive", "cell number change": -0.884}, {"smiles": "C=C1CCC[C@]2(C)C[C@H]3OC(=O)C(CNC(C)CC)[C@H]3CC12", "note": "(stereo not given in full)", "Potency": "inactive", "cell number change": -16.4}, {"smiles": "CCCc1cc(C(=O)Nc2cccc([N+](=O)[O-])c2)cs1", "Potency": "20 µM (active)", "cell number change": 24.5}, {"smiles": "O=C(NCCOc1nc(N2CCCCC2)nc(N2CCCCC2)n1)Nc1ccccc1", "Potency": "inactive", "cell number change": 0.327}, {"smiles": "O=C(Cn1c(=O)c2cccn2c2ccccc21)NCCc1ccc(Cl)cc1", "Potency": "inactive", "cell number change": 23.3}, {"smiles": "Cc1ccc(Cn2nnc3c(=O)[nH]c(C4CCN(S(=O)(=O)c5ccc(F)cc5)CC4)nc32)cc1", "Potency": "inactive", "cell number change": 8.95}, {"smiles": "Cc1ccccc1-n1nc(C)c2cc(C(=O)N3CCOCC3)sc21", "Potency": "inactive", "cell number change": 4.65}, {"smiles": "COc1ccc(Oc2coc3c(CN4CCOCC4)c(O)ccc3c2=O)cc1", "Potency": "inactive", "cell number change": 10.6}, {"smiles": "CC(=O)N(C)C1=C(N2CCOCC2)C(=O)c2ccccc2C1=O", "Potency": "inactive", "cell number change": 0.283}, {"smiles": "Cc1ccc2nc(SCC(=O)N3CCOCC3)[nH]c2c1", "Potency": "inactive", "cell number change": -6.28}, {"smiles": "CCOC(=O)N1CCN(C(=O)CN(c2cccc(C)c2)S(=O)(=O)c2ccc(C)cc2)CC1", "Potency": "5.8 µM (active)", "cell number change": 6.11}, {"smiles": "CC1=CC(C)C2C(=O)N(c3ccccc3)NC(=O)C2C1", "note": "(stereo not given)", "Potency": "inactive", "cell number change": 6.7}, {"smiles": "COCC(=O)Nc1ccc(S(=O)(=O)Nc2cc(C)nc(C)n2)cc1", "Potency": "32.6 µM (active)", "cell number change": -33.4}, {"smiles": "CCOc1ccccc1CNC(=O)CCC(=O)N1Cc2ccccc2Oc2ncccc21", "Potency": "inactive", "cell number change": -10.6}, {"smiles": "COC(=O)c1ccc(N2CCN(c3ccccc3)CC2)c(N)c1", "Potency": "inactive", "cell number change": 6.3}, {"smiles": "CCN(CC)c1ccc(/C=C(\\C#N)C(=O)c2ccc(Br)cc2)cc1", "Potency": "25.9 µM (active)"}, {"smiles": "S=C(Nc1ccc(Cl)cc1)NN1CCOCC1", "Potency": "inactive", "cell number change": -1.28}, {"smiles": "Nc1nc(-c2ccccc2)c(-c2ccccc2)s1", "Potency": "inactive"}, {"smiles": "Cc1ccc(NC(=O)C(C)Sc2nnc(C)n2CC2CCCO2)cc1", "note": "(stereo not given)", "Potency": "inactive", "cell number change": 11.7}, {"smiles": "Cc1ccc2nc(/C(C#N)=C/c3cn[nH]c3-c3ccc(F)cc3)[nH]c2c1", "Potency": "inactive", "cell number change": -24.5}, {"smiles": "CCCNC(=O)c1ccccc1NC(=O)CN(c1ccccc1)S(=O)(=O)N(C)C", "Potency": "inactive", "cell number change": -16.1}, {"smiles": "Cc1cc(OC(C)C(=O)NCC(O)c2ccccc2)c2c(C)cc(=O)oc2c1", "note": "(stereo not given)", "Potency": "inactive", "cell number change": 6.57}, {"smiles": "O=C(Nc1cccc(C(F)(F)F)c1)c1cccnc1N1CCCC1", "Potency": "inactive"}, {"smiles": "Cn1ccsc1=NC(=O)c1cccc(OC(F)F)c1", "Potency": "inactive", "cell number change": -7.04}, {"smiles": "COc1cccc(NS(=O)(=O)c2ccc3c(c2)CCN3C(C)=O)c1", "Potency": "1.64 µM (active)", "cell number change": -8.33}, {"smiles": "CCOC(=O)c1c(C)n(C)c2cc([N+](=O)[O-])c(O)c([N+](=O)[O-])c12", "Potency": "inactive", "cell number change": 7.01}, {"smiles": "CN(C)S(=O)(=O)c1ccc(C(=O)Nc2ccc(S(=O)(=O)NC3=NCCCCC3)cc2)cc1", "Potency": "inactive"}, {"smiles": "O=C(O)C1CC=CCC1C(=O)Nc1ccc(S(=O)(=O)N2CCCc3ccccc32)cc1", "note": "(stereo not given)", "Potency": "23.1 µM (active)", "cell number change": 4.45}, {"smiles": "CN(CCCN1CCOCC1)C(=O)c1cc(COc2c(F)cccc2F)on1", "Potency": "inactive"}, {"smiles": "O=C(Nc1ccccc1C(=O)NC1CC1)c1ccccc1", "Potency": "inactive", "cell number change": 10.8}, {"smiles": "O=C1CC(N2CCN(C/C=C/c3ccccc3)CC2)C(=O)N1CCc1ccccc1", "note": "(stereo not given)", "Potency": "3.26 µM (active)", "cell number change": -18.6}, {"smiles": "COc1ccc(S(=O)(=O)NC2CC(=O)N(c3ccc(C)c(C)c3)C2)cc1C", "note": "(stereo not given)", "Potency": "inactive"}, {"smiles": "O=C(CSc1nnnn1-c1ccc2c(c1)OCCO2)N1CCN(C(=O)c2ccco2)CC1", "Potency": "inactive", "cell number change": -0.608}, {"smiles": "CNC(=O)c1ccc(NC(=O)Cc2ccc(S(=O)(=O)N3CCOCC3)s2)cc1", "Potency": "inactive"}]}]}
